In PubChem BioAssay (NCATS):
Records with an inconclusive call do not appear. Activity calls are given as the source filed them. Calls come from the whole dose curve; as a rule, active = well fitted cell-killing curve with a large enough effect; inconclusive = small, poorly fitted or top-dose-only effect, or effect the other way; inactive = no such curve, though single readings can be large or run the other way.

Assay: Quantitative High-Throughput drug screen in 47 multiple myeloma cell lines against the NCATS MIPE library collection: JIM1_ECACC cell viability assay (AID 1918964)
Conditions: JIM1 myeloma viability, CellTiter-Glo ATP luminescence, 48 h; series mostly up to 45.8 µM; viability (% of DMSO): at the top concentration
Procedure, shortened: (§1)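 Luminescent ATP measurement with CellTiter-Glo gives viability, scaled between DMSO-only wells (100%) and media-only wells (0%). Cells, 500 per well, faced library compounds for 48 hours at 37C.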
Potency is the fitted concentration of half-maximal effect.

SMILES	Potency	viability (% of DMSO)
FC(F)(F)c1ccc(C=Cc2nc(COc3ccc(CCCCn4ccnn4)cc3)co2)cc1	0.0074 µM (active)	–
O=C(O)c1ccc(O)c2ncc(N3CCOCC3)cc12	20.9 µM (active)	–
CN(C)CCN(C)C(=O)c1ccc(NC(=O)Nc2ccc(-c3nc(N4CCOCC4)c4ccn(CC(F)(F)F)c4n3)cc2)cc1	0.001 µM (active)	–
C[C@@H](N)c1ccc(C(=O)Nc2ccnc3[nH]ccc23)cc1	13.2 µM (active)	–
Cc1cc(OCCCS(C)(=O)=O)cc(C)c1-c1cccc(COc2ccc3c(c2)OC[C@H]3CC(=O)O)c1	–	68.4% (inactive)

Assay: Quantitative High-Throughput drug screen in 47 multiple myeloma cell lines against the NCATS MIPE library collection: INA6_PLB cell viability assay (AID 1918965; note: nearly all actives have a fitted effect of over 55% in size)
Conditions: INA6 myeloma viability, CellTiter-Glo ATP luminescence, 48 h; series mostly up to 45.8 µM; viability (% of control): at the top concentration
Procedure, shortened: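 Approved and investigational drugs from MIPE 4.0 were added by pin tool to 500 cells per well. After 48 hours at 37C, ATP-based CellTiter-Glo luminescence indicated remaining viability.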

SMILES	Potency	viability (% of control)
COc1cc2ncnc(Nc3cc(Br)c(O)c(Br)c3)c2cc1OC	0.148 µM (active)	–
CNc1nc(-c2ccc3c(N)n[nH]c3c2)cc(N2C[C@@H](C(=O)NC3CCCCC3)CC[C@@H]2C)n1	2.09 µM (active)	–
Cc1cnc(CNC(=O)c2c(=O)c3ccc(N4CCCN(C)CC4)nc3n3c2sc2ccccc23)cn1	2.57 µM (active)	–
C[C@@H](O[C@H]1OCCN(Cc2n[nH]c(=O)[nH]2)[C@@H]1c1ccc(F)cc1)c1cc(C(F)(F)F)cc(C(F)(F)F)c1	20.9 µM (active)	–
CC1CNc2c(cccc2S(=O)(=O)N[C@@H](CCCN=C(N)N)C(=O)N2CC[C@@H](C)C[C@@H]2C(=O)O)C1 (stereo not given in full)	–	151% (inactive)
FC(F)(F)c1ccc(C=Cc2nc(COc3ccc(CCCCn4ccnn4)cc3)co2)cc1	0.0132 µM (active)	–
O=C(O)c1ccc(O)c2ncc(N3CCOCC3)cc12	–	154% (inactive)
CNC(=O)c1ccc2c(C(=Nc3cccc(CN(C)C)c3)c3ccccc3)c(O)[nH]c2c1	20.9 µM (active)	–
COc1cc2c(cc1Cc1cccc(Cl)c1F)c(=O)c(C(=O)O)cn2[C@H](CO)C(C)C	13.2 µM (active)	–
CCOC(=O)c1c(CSc2ccccc2)n(C)c2cc(Br)c(O)c(CN(C)C)c12	16.6 µM (active)	–
COc1cc(Nc2nc3ccccc3nc2NS(=O)(=O)c2ccc(NC(=O)c3ccc(C)c(OC)c3)cc2)cc(OC)c1	16.6 µM (active)	–
CCC(=C(c1ccc(O)cc1)c1ccc(OCCNC)cc1)c1ccccc1	2.64 µM (active)	–
CCn1c(-c2nonc2N)nc2cncc(CNC3CCNCC3)c21	5.9 µM (active)	–
COc1cc([C@@H]2c3cc4c(cc3[C@@H](O[C@@H]3O[C@@H]5CO[C@@H](C)O[C@@H]5[C@H](O)[C@@H]3O)[C@H]3COC(=O)[C@H]23)OCO4)cc(OC)c1O	0.332 µM (active)	–
Nc1nc(Cl)nc2c1ncn2[C@@H]1O[C@H](CO)[C@@H](O)[C@H]1F	0.0148 µM (active)	–
CCC[C@H](N[C@@H](C)C(=O)N1[C@@H]2CCCC[C@H]2C[C@H]1C(=O)O)C(=O)OCC	–	148% (inactive)
C[C@@H](N)c1ccc(C(=O)Nc2ccnc3[nH]ccc23)cc1	20.9 µM (active)	–
Cc1cc(C(C)Nc2ccccc2)c2nc(N3CCOCC3)cc(=O)n2c1 (stereo not given)	18.7 µM (active)	–
O=C(Nc1ccc(OC(F)(F)F)cc1)c1sccc1NCc1ccnc2ccccc12	18.7 µM (active)	–
Cc1nc(C(=O)NCC(=O)O)c(O)c2ccc(Oc3ccccc3)cc12	–	145% (inactive)
CCNC(=O)c1noc(-c2cc(C(C)C)c(O)cc2O)c1-c1ccc(CN2CCOCC2)cc1	0.0833 µM (active)	–
COc1ccc2nc3cc(Cl)ccc3c(Nc3cc(CN4CCCC4)c(O)c(CN4CCCC4)c3)c2n1	7.43 µM (active)	–
CN[C@@H]1CN(c2ccc3c(=O)c(C(=O)O)cn(-c4nccs4)c3n2)C[C@@H]1OC	1.44 µM (active)	–
O=C1NC(=O)C(=Cc2ccc(-c3ccc(F)cc3O)o2)S1	7.43 µM (active)	–
CO[C@@H]1C(N(C)C(=O)c2ccccc2)C[C@H]2O[C@]1(C)n1c3ccccc3c3c4c(c5c6ccccc6n2c5c31)C(=O)NC4=O (stereo not given in full)	1.48 µM (active)	–
C[C@@]1(C(=O)Nc2ccc(F)nc2)CCCN1c1nc(Nc2cc(C3CC3)[nH]n2)c2cccn2n1	13.2 µM (active)	–
C[C@H](CCC(=O)O)[C@H]1CC[C@H]2[C@H]3[C@@H](CC[C@]12C)[C@@]1(C)CC[C@@H](O)C[C@H]1C[C@@H]3O	–	122% (inactive)
COc1cc2c(cc1OC)CC(=O)N(CCCN(C)C[C@H]1Cc3cc(OC)c(OC)cc31)CC2	–	160% (inactive)
Cc1cnc(-c2cc(N3CCN(C(=O)CCS(C)(=O)=O)CC3)ncc2Cl)c(C)c1	18.7 µM (active)	–

Assay: Quantitative High-Throughput drug screen in 47 multiple myeloma cell lines against the NCATS MIPE library collection: JJN3_DSMZ cell viability assay (AID 1918966; note: nearly all actives have a fitted effect of over 50% in size)
Conditions: JJN3 myeloma cells viability, CellTiter-Glo ATP, 48 h; series mostly up to 45.8 µM; viability, % of DMSO: at the top concentration
Procedure, shortened: as §1

SMILES	Potency	viability, % of DMSO
COc1cc2c(cc1OC)[C@@H]1Cc3ccc(OC)c(OC)c3CN1CC2	20.9 µM (active)	–
CC1CNc2c(cccc2S(=O)(=O)N[C@@H](CCCN=C(N)N)C(=O)N2CC[C@@H](C)C[C@@H]2C(=O)O)C1 (stereo not given in full)	–	144% (inactive)
FC(F)(F)c1ccc(C=Cc2nc(COc3ccc(CCCCn4ccnn4)cc3)co2)cc1	–	122% (inactive)
CN(C)CCN(C)C(=O)c1ccc(NC(=O)Nc2ccc(-c3nc(N4CCOCC4)c4ccn(CC(F)(F)F)c4n3)cc2)cc1	0.0372 µM (active)	–
CNC(=O)[C@H](Cc1ccccc1)NC(=O)[C@H](CC(C)C)[C@H](CSc1cccs1)C(=O)NO	18.7 µM (active)	–
CNC(=O)c1ccc2c(C(=Nc3cccc(CN(C)C)c3)c3ccccc3)c(O)[nH]c2c1	2.64 µM (active)	–
COc1cc2c(cc1Cc1cccc(Cl)c1F)c(=O)c(C(=O)O)cn2[C@H](CO)C(C)C	16.6 µM (active)	–
CCOC(=O)c1c(CSc2ccccc2)n(C)c2cc(Br)c(O)c(CN(C)C)c12	11.8 µM (active)	–
CCC(=C(c1ccc(O)cc1)c1ccc(OCCNC)cc1)c1ccccc1	18.7 µM (active)	–
CCn1c(-c2nonc2N)nc2cncc(CNC3CCNCC3)c21	5.26 µM (active)	–
COc1cc([C@@H]2c3cc4c(cc3[C@@H](O[C@@H]3O[C@@H]5CO[C@@H](C)O[C@@H]5[C@H](O)[C@@H]3O)[C@H]3COC(=O)[C@H]23)OCO4)cc(OC)c1O	–	112% (inactive)
Nc1nc(Cl)nc2c1ncn2[C@@H]1O[C@H](CO)[C@@H](O)[C@H]1F	0.372 µM (active)	–
C[C@@H](N)c1ccc(C(=O)Nc2ccnc3[nH]ccc23)cc1	20.9 µM (active)	–
Cc1cc(C(C)Nc2ccccc2)c2nc(N3CCOCC3)cc(=O)n2c1 (stereo not given)	–	149% (inactive)
O=C(Nc1ccc(OC(F)(F)F)cc1)c1sccc1NCc1ccnc2ccccc12	9.35 µM (active)	–
CN[C@@H]1CN(c2ccc3c(=O)c(C(=O)O)cn(-c4nccs4)c3n2)C[C@@H]1OC	8.12 µM (active)	–
Cc1cc(OCCCS(C)(=O)=O)cc(C)c1-c1cccc(COc2ccc3c(c2)OC[C@H]3CC(=O)O)c1	11.8 µM (active)	–
C[C@@]1(C(=O)Nc2ccc(F)nc2)CCCN1c1nc(Nc2cc(C3CC3)[nH]n2)c2cccn2n1	0.105 µM (active)	–
CC(C)C[C@H](NC(=O)c1cc2ccccc2s1)C(=O)N1CCN(C(=O)[C@H](CO)NS(=O)(=O)c2ccc(Cl)cc2Cl)CC1	18.7 µM (active)	–
Cc1cnc(-c2cc(N3CCN(C(=O)CCS(C)(=O)=O)CC3)ncc2Cl)c(C)c1	–	169% (inactive)
COc1ccc2ccc(=O)oc2c1CC=C(C)C	11.8 µM (active)	–
